In the antibiotic and cytotoxicity screens of Wong et al. (2023):
About 1,500 (3.8%) of roughly 39,000 compounds were called active. Only a selection was taken, and actives are over-represented in it overall.

The molecules below were run on HSkMC (human skeletal muscle cells) (assay: cytotoxicity call (relative viability < 0.9)). Details: 10 µM.
In the case of `O=C(C[C@@H]1C[C@@H]2c3cc(NC(=O)C4CCOCC4)ccc3O[C@@H]2[C@@H](CO)O1)NCc1ccc2c(c1)OCO2`, the cytotoxicity call is reported as “inactive”. `C[C@H](CO)N1C[C@H](C)[C@@H](CN(C)Cc2ccc(-c3ccccc3)cc2)Oc2ccc(NC(=O)Nc3ccc(C(F)(F)F)cc3)cc2C1=O` was tested, and the cytotoxicity call was “active”. With `Cc1noc(C)c1NC(=O)Nc1cccc2c1O[C@H](CN(C)Cc1ccc(Cl)c(Cl)c1)[C@H](C)CN([C@@H](C)CO)C2=O` the cytotoxicity call was “inactive”. In the case of `CC(C)C#Cc1cnc2c(c1)C(=O)N([C@@H](C)CO)C[C@@H](C)[C@@H](CN(C)S(=O)(=O)c1cn(C)cn1)O2`, the cytotoxicity call is reported as “inactive”. `CC1=C2C/C=C(\C)[C@H](O[C@H]3O[C@@H](CO)[C@@H](O)[C@@H](O)[C@@H]3O)C/C=C(\C)C[C@@H]2OC1=O` was tested, and the cytotoxicity call was “inactive”. With `CNC(=O)C[C@@H]1CC[C@@H]2[C@H](COc3ccc(NC(=O)c4ccc(C(F)(F)F)cc4)cc3C(=O)N2C)O1` the cytotoxicity call was “inactive”. For `C[C@@H]1CN([C@H](C)CO)C(=O)c2cccc(NC(=O)Nc3ccc(F)cc3)c2O[C@H]1CN(C)Cc1ccc(-c2ccccc2)cc1`, the cytotoxicity call was “inactive”. `Cc1noc(C)c1NC(=O)Nc1ccc2c(c1)C(=O)N([C@H](C)CO)C[C@@H](C)[C@H](CN(C)Cc1ccc(Cl)c(Cl)c1)OCCCC[C@@H](C)O2` was tested, and the cytotoxicity call was “inactive”. With `C[C@@H]1CN([C@H](C)CO)C(=O)c2cc(NS(=O)(=O)c3ccc(F)cc3)ccc2O[C@@H](C)CCCCO[C@H]1CN(C)Cc1ccc(C(F)(F)F)cc1` the cytotoxicity call was “inactive”. For `O=C(C[C@H]1C=C[C@H](NS(=O)(=O)c2ccc(F)cc2)[C@@H](CO)O1)NCCN1CCCCC1`, the cytotoxicity call was “inactive”. `CC1CC2C3CCC4=CC(=O)C=CC4(C)C3(Cl)C(O)CC2(C)C1(OC(=O)c1ccco1)C(=O)CCl` (stereo unspecified) was tested, and the cytotoxicity call was “active”. In the case of `Cc1noc(C)c1NC(=O)Nc1ccc2c(c1)C(=O)N([C@@H](C)CO)C[C@@H](C)[C@H](CN(C)C(=O)Nc1cccc3ccccc13)OCCCC[C@H](C)O2`, the cytotoxicity call is reported as “inactive”. For `O=C(C[C@H]1CC[C@@H]2[C@H](COC[C@H](O)CN2S(=O)(=O)c2ccc(F)cc2)O1)NCCN1CCCCC1`, the cytotoxicity call was “inactive”. In the case of `CCOC(=O)CCCCCCCCCCCC[C@@H]1C=CCC1`, the cytotoxicity call is reported as “inactive”. In the case of `C[C@H](CO)N1C[C@H](C)[C@@H](CN(C)C(=O)c2ccc3c(c2)OCO3)Oc2ncc(C#CCN(C)C)cc2C1=O`, the cytotoxicity call is reported as “inactive”. With `CC12CC3(C)CC(C)(C1)CC(C/N=C/c1ccc(O)cc1)(C2)C3` the cytotoxicity call was “inactive”. For `COc1ccc(C#Cc2cnc3c(c2)C(=O)N([C@H](C)CO)C[C@H](C)[C@H](CN(C)CC2CCOCC2)O3)cc1`, the cytotoxicity call was “inactive”. `C[C@@H]1CCCCO[C@H](CN(C)Cc2ccc(C(F)(F)F)cc2)[C@@H](C)CN([C@H](C)CO)C(=O)c2cc(NS(=O)(=O)c3ccc(Cl)cc3)ccc2O1` was tested, and the cytotoxicity call was “inactive”. For `CCC1(O)C(=O)OCc2c1cc1n(c2=O)Cc2cc3cc(O)ccc3nc2-1` (stereo unspecified), the cytotoxicity call was “inactive”. `Nc1ncnc(Cl)c1N` was tested, and the cytotoxicity call was “inactive”. In the case of `C[C@@H]1CCCCO[C@@H](CN(C)S(=O)(=O)c2ccc(Cl)cc2)[C@@H](C)CN([C@@H](C)CO)C(=O)c2cc(NS(=O)(=O)c3ccc(F)cc3)ccc2O1`, the cytotoxicity call is reported as “inactive”. In the case of `C[C@H](CO)N1C[C@H](C)[C@@H](CN(C)S(C)(=O)=O)Oc2ccc(NC(=O)Nc3ccc(F)cc3)cc2CC1=O`, the cytotoxicity call is reported as “inactive”. In the case of `COc1ccc(C[C@H](N)C(=O)N[C@H]2[C@@H](O)[C@@H](n3cnc4c(N(C)C)ncnc43)O[C@@H]2CO)cc1`, the cytotoxicity call is reported as “active”. In the case of `C[C@@H]1CCCCO[C@@H](CN(C)Cc2ccc(Cl)c(Cl)c2)[C@@H](C)CN([C@H](C)CO)C(=O)c2cc(N(C)C)ccc2O1`, the cytotoxicity call is reported as “inactive”. For `O[C@@H](COc1cccc2ncccc12)CN1CCN([C@@H]2c3ccccc3[C@@H]3[C@H](c4ccccc42)C3(F)F)CC1`, the cytotoxicity call was “active”. `C[C@H]1CN([C@@H](C)CO)C(=O)c2cc(NC(=O)Nc3ccc(F)cc3)ccc2O[C@@H]1CN(C)Cc1ccc(Oc2ccccc2)cc1` was tested, and the cytotoxicity call was “inactive”. In the case of `COCC(=O)Nc1ccc2c(c1)OC[C@H](C)N(Cc1cccc(F)c1)C[C@H](C)[C@@H](OC)CN(C)C2=O`, the cytotoxicity call is reported as “inactive”. `COc1cc(C(=O)NC2CCN(C)CC2)ccc1Nc1ncc2c(n1)N(C1CCC(O)CC1)CCC(=O)N2C` (stereo unspecified) was tested, and the cytotoxicity call was “inactive”. In the case of `C[C@@H]1CN([C@H](C)CO)C(=O)c2cc(C#CCN(C)C)cnc2O[C@@H]1CN(C)Cc1ccc2c(c1)OCO2`, the cytotoxicity call is reported as “inactive”. For `CC(C)(C)[S@@](=O)N1Cc2cc(C(=O)N3CCc4ccccc4C3)nc(-c3cccc(-c4ccncc4)c3)c2[C@H]1CCO`, the cytotoxicity call was “inactive”. `COc1ccc(CN(C)C[C@H]2Oc3ccc(NC(=O)Nc4cccc5ccccc45)cc3CC(=O)N([C@@H](C)CO)C[C@@H]2C)cc1` was tested, and the cytotoxicity call was “inactive”. In the case of `COc1ccccc1C(=O)Nc1ccc2c(c1)C(=O)N(C)[C@@H]1CC[C@@H](CC(=O)NCc3ccc(Cl)c(Cl)c3)O[C@@H]1CO2`, the cytotoxicity call is reported as “inactive”. For `COCCOC(=O)N1C(=O)[C@@]2(c3cc(C#CC4=CCCCC4)ccc31)[C@H](C(=O)N1CCc3cc(OC)c(OC)cc3C1)[C@H]1C(=O)O[C@H](c3ccccc3)[C@H](c3ccccc3)N1[C@@H]2c1ccccc1OCCO`, the cytotoxicity call was “active”. With `C[C@@H]1CN([C@H](C)CO)C(=O)c2cc(NC(=O)Nc3ccc(C(F)(F)F)cc3)ccc2O[C@@H](C)CCCCO[C@@H]1CN(C)C(=O)Cc1ccccc1` the cytotoxicity call was “active”. `C[C@H](CO)N1C[C@H](C)[C@H](CN(C)CC2CC2)Oc2c(NS(=O)(=O)c3ccccc3)cccc2C1=O` was tested, and the cytotoxicity call was “inactive”. With `C[C@@H]1CCCCO[C@H](CN(C)Cc2ccc(C(F)(F)F)cc2)[C@H](C)CN([C@@H](C)CO)C(=O)c2cc(NC(=O)CCC(F)(F)F)ccc2O1` the cytotoxicity call was “inactive”. In the case of `CCCCCCCCc1ccc(-c2ccc(C(=O)O)cc2)cc1`, the cytotoxicity call is reported as “inactive”. For `O=C(C[C@H]1CC[C@H]2[C@@H](COC[C@@H](O)CN2C(=O)c2ccccc2F)O1)N1CCN(c2ccccc2)CC1`, the cytotoxicity call was “inactive”. In the case of `COc1ccc(NC(=O)Nc2cccc3c2O[C@H](CN(C)Cc2ccc(-c4ccccc4)cc2)[C@@H](C)CN([C@H](C)CO)C3=O)cc1`, the cytotoxicity call is reported as “inactive”. With `CCN(CC)CCNC(=O)c1c(C)[nH]c(/C=C2/C(=O)Nc3ccc(-c4csc(-c5ccccc5)n4)cc32)c1C` the cytotoxicity call was “active”. With `C[C@@H]1CCCCO[C@@H](CN(C)Cc2ccc(Cl)c(Cl)c2)[C@@H](C)CN([C@H](C)CO)C(=O)c2cc(NS(=O)(=O)c3ccc(Cl)cc3)ccc2O1` the cytotoxicity call was “inactive”. `COc1ccc(NC(=O)Nc2ccc3c(c2)CC(=O)N([C@@H](C)CO)C[C@H](C)[C@@H](CN(C)C(=O)Nc2ccc(C(F)(F)F)cc2)O3)cc1` was tested, and the cytotoxicity call was “inactive”. In the case of `C[C@@H]1CN([C@H](C)CO)C(=O)CCCn2cc(nn2)CO[C@H]1CN(C)S(=O)(=O)c1ccc(Oc2ccccc2)nc1`, the cytotoxicity call is reported as “inactive”. In the case of `CO[C@@H](CN(C)S(=O)(=O)c1cccc(Cl)c1)[C@@H](C)CN([C@H](C)CO)S(=O)(=O)c1cccc(Cl)c1`, the cytotoxicity call is reported as “inactive”. With `COc1ccc2c3c(ccc2c1)-c1[nH]c2ccccc2c1CC3` the cytotoxicity call was “inactive”. With `C[C@H](CO)N1C[C@H](C)[C@H](CN(C)Cc2ccccc2)OCCCC[C@H](C)Oc2ccc(NC(=O)Nc3ccc(C(F)(F)F)cc3)cc2C1=O` the cytotoxicity call was “active”. For `C[C@@H]1CCCCO[C@@H](CN(C)Cc2ccc3c(c2)OCO3)[C@@H](C)CN([C@@H](C)CO)C(=O)c2cc(NC(=O)Nc3cccc4ccccc34)ccc2O1`, the cytotoxicity call was “inactive”. `Cc1noc(C)c1NC(=O)Nc1ccc2c(c1)C(=O)N([C@H](C)CO)C[C@@H](C)[C@H](CN(C)CC1CC1)OCCCC[C@@H](C)O2` was tested, and the cytotoxicity call was “inactive”. For `Cc1ccccc1S(=O)(=O)N1C[C@H](O)COC[C@@H]2O[C@@H](CC(=O)N3CCN(C)CC3)CC[C@H]21`, the cytotoxicity call was “inactive”. With `C[C@H]1CN([C@@H](C)CO)C(=O)c2cccc(NC(=O)Nc3ccc(F)cc3)c2O[C@H]1CN(C)Cc1ccc(-c2ccccc2)cc1` the cytotoxicity call was “inactive”. `Cc1noc(C)c1S(=O)(=O)Nc1ccc2c(c1)C(=O)N([C@H](C)CO)C[C@H](C)[C@@H](CN(C)C(=O)NC(C)C)O2` was tested, and the cytotoxicity call was “inactive”. In the case of `Cc1noc(C)c1S(=O)(=O)Nc1ccc2c(c1)CC(=O)N([C@@H](C)CO)C[C@H](C)[C@H](CN(C)Cc1ccccc1)O2`, the cytotoxicity call is reported as “inactive”. For `COCC(=O)Nc1ccc2c(c1)C(=O)N(C)C[C@H](OC)[C@@H](C)CN(Cc1ccccc1OC)[C@H](C)CO2`, the cytotoxicity call was “inactive”. With `O=C(NCC(F)(F)F)c1cc2c(c(-c3cccc(-c4ccccc4F)c3)n1)[C@@H](CCO)N(C(=O)CC1CC1)C2` the cytotoxicity call was “active”. With `C[C@H]1CN([C@@H](C)CO)C(=O)c2cccc(NC(=O)C3CCOCC3)c2O[C@@H]1CN(C)C(=O)NC1CCCCC1` the cytotoxicity call was “inactive”. In the case of `COc1ccc(S(=O)(=O)Nc2ccc3c(c2)C(=O)N([C@H](C)CO)C[C@H](C)[C@H](CN(C)Cc2ccc(C(F)(F)F)cc2)OCCCC[C@@H](C)O3)cc1`, the cytotoxicity call is reported as “inactive”. In the case of `CN(C)CCCNC(=O)C[C@H]1CC[C@H]2[C@@H](COC[C@H](O)CN2C(=O)Nc2cc(Cl)cc(Cl)c2)O1`, the cytotoxicity call is reported as “inactive”. With `O=C(c1cc2n(n1)CCCO2)N1CC(O)C1` the cytotoxicity call was “inactive”. `C[C@@H]1CN([C@H](C)CO)C(=O)c2cc(NC(=O)Nc3ccc(C(F)(F)F)cc3)ccc2O[C@@H](C)CCCCO[C@@H]1CN(C)C(=O)c1ccccc1` was tested, and the cytotoxicity call was “active”.
